Assay [1] is described as follows: compound effects on lung adenocarcinoma cell viability – A549, calcein-AM fluorescence, 48 h, basal, profiling panel (AID 1162). Note: test concentration not given here. To be noted: higher = more signal.
Assay [2] in a line: compound effects on differentiated 3T3-L1 adipocyte viability – cell-based, 3T3-L1 adipocytes, calcein-AM fluorescence, 48 h, basal, profiling panel (AID 1163). Note: test concentration not given here. To be noted: 3T3-L1 adipocytes viability, higher = more signal.
The nature of assay [3]: compound effects on hepatocellular carcinoma cell viability – HepG2, calcein-AM fluorescence, 48 h, basal, profiling panel (AID 1164). Note: test concentration not given here. To be noted: higher = more signal.
Assay [4] in a line: compound effects on multiple myeloma cell viability – MM1S, calcein-AM fluorescence, 48 h, basal, profiling panel (AID 1165).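 Note: viability of MM1S multiple myeloma cells under basal unstimulated conditions; test concentration not given here.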 To be noted: higher = more signal.
Assay [5] is described as follows: calcein-AM signal in unstimulated myeloma cells – cell-based, calcein-AM fluorescence, 48 h, PK04 Diversity Set, profiling panel (AID 1166).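 Note: cells grown under basal conditions without added stimulus; test concentration not given here.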 To be noted: RPMI8226 myeloma viability, higher = more signal.
A short description of assay [6]: JC-1 mitochondrial signal, unstimulated HepG2 cells – cell-based, JC-1 fluorescence, 24 h, 100 nL compound, profiling panel (AID 1167). Note: test concentration not given here. The settings on record: HepG2 mitochondrial potential, higher = more signal.
Assay [7] can be described thus: JC-1 mitochondrial signal, unstimulated adipocytes – cell-based, JC-1 fluorescence, 3T3-L1 adipocytes, 24 h, 100 nL compound, profiling panel (AID 1168). Note: test concentration not given here. To be noted: JC-1 mitochondrial fluorescence, higher = more signal, called active from +8 up or from −8 down.
The nature of assay [8]: JC-1 mitochondrial signal, unstimulated myeloma cells – cell-based, JC-1 fluorescence, RPMI8226, 24 h, 100 nL compound, profiling panel (AID 1169). Note: test concentration not given here. The settings on record: JC-1 mitochondrial potential fluorescence, higher = more signal.
A short description of assay [9]: JC-1 mitochondrial signal, unstimulated MM1S myeloma – cell-based, JC-1 fluorescence, 24 h, 100 nL compound, profiling panel (AID 1170). Note: test concentration not given here. To be noted: MM1S mitochondrial potential, higher = more signal.
The nature of assay [10]: resazurin metabolic signal in A549 cells – cell-based, resazurin fluorescence, 24 h, PK04 Diversity Set, profiling panel (AID 1171). Note: test concentration not given here. The settings on record: A549 viability, higher = more signal, called active from +8 up or from −8 down.
Assay [11] is described as follows: resazurin metabolic signal in HepG2 cells – cell-based, resazurin fluorescence, 24 h, PK04 Diversity Set, profiling panel (AID 1172). Note: test concentration not given here. The settings on record: HepG2 viability, higher = more signal. A general note: Alamar Blue is a resazurin reagent that responds to reducing activity.
Assay [12] can be described thus: budding yeast growth changes without added modifier – OD600, strain BY4716, 24 h, basal condition, primary screen (AID 1173). The settings on record: S. cerevisiae BY4716 growth, OD600, 24 h; higher = more signal, called active from +8 up or from −8 down.
A short description of assay [13]: viability profiling in MM1S myeloma cells – cell-based, resazurin fluorescence, basal, 24 h, PK04 Diversity Set, profiling panel (AID 1174). Note: test concentration not given here. The settings on record: higher = more signal, called active from +8 up or from −8 down.
For assay [14], the target named is Dihydroorotate dehydrogenase (quinone), mitochondrial (Plasmodium falciparum (isolate 3D7)) (UniProt Q08210). In words: inhibition of P. falciparum DHODH – biochemical, C-terminal His tag, absorbance 600 nm, primary screen (AID 1175).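 Note: recombinant parasite enzyme with a five histidine tag at its C terminus; test concentration not given here.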 To be noted: PfDHODH enzyme, DCIP absorbance 600 nm; higher = more signal, called active from +8 up or from −8 down.
Dihydroorotate dehydrogenase (quinone), mitochondrial (Plasmodium falciparum (isolate 3D7)), sequence (Q08210 whole entry, looked up): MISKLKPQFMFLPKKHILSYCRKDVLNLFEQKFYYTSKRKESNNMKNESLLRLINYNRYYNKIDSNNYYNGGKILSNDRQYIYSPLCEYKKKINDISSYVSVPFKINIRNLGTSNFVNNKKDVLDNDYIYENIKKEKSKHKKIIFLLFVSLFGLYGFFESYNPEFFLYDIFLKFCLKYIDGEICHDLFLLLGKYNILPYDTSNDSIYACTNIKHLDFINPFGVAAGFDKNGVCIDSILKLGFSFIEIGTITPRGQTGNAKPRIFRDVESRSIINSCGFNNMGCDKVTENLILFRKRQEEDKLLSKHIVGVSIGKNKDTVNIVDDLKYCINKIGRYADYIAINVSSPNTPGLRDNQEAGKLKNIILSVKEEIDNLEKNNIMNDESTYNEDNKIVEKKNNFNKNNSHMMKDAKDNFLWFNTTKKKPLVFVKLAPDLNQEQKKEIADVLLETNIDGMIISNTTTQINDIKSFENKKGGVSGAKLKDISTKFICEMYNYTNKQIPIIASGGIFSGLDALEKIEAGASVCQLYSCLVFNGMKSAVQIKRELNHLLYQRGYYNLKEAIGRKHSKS
Assay [15] in a line: inhibition of PAO1 biofilm formation – strain PAO1, LB-PBS medium, absorbance 600 nm, primary screen (AID 1176). Note: test concentration not given here. To be noted: P. aeruginosa PAO1 growth/biofilm, A600, 12 h; higher = more signal.
Assay [16] can be described thus: growth modulation of vineyard yeast isolate – strain RM11-1a, OD600, basal, 24 h, primary screen (AID 1177).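 Note: cultures grown under basal conditions with no added stressor; test concentration not given here.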 To be noted: S. cerevisiae RM11-1a growth, OD600, 24 h; higher = more signal, called active from +8 up or from −8 down.
The nature of assay [17]: growth of efflux-deficient E. coli DRC39 – strain DRC39, OD650, 24 h, E. coli filamentation inducers, primary screen (AID 1178).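 Note: growth measured as culture turbidity by optical density at 650 nm; test concentration not given here.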 The settings on record: E. coli DRC39 acrAB, higher = more signal, called active from +8 up or from −8 down.
Assay [18] in a line: growth of efflux-deficient E. coli DRC39 – strain DRC39, OD650, 48 h, E. coli filamentation inducers, primary screen (AID 1179).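 Note: screen aims at cell division blockers that make cells filament.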 The settings on record: E. coli DRC39 delta-acrAB growth, higher = more signal, called active from +8 up or from −8 down.
Assay [19] is described as follows: viability profiling in RPMI8226 myeloma cells – cell-based, resazurin fluorescence, basal, 24 h, PK04 Diversity Set, profiling panel (AID 1180).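 Note: RPMI8826 multiple myeloma cell line at 5000 cells per well; test concentration not given here.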 The settings on record: higher = more signal.
Assay [20] addresses E3 ubiquitin-protein ligase XIAP (Homo sapiens) (UniProt P98170). Kind of assay: small molecules binding XIAP protein – biophysical, small-molecule microarray, fluorescence 635 nm, primary screen (AID 1181).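 Note: score merges 667 nm emission and signal to noise over triplicate slides.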 The settings on record: higher = more signal.

Molecules are shown by their SMILES. Activity calls are given as the source filed them. Unless noted, the rule behind the calls is not given here.

E3 ubiquitin-protein ligase XIAP (Homo sapiens), sequence (P98170 whole entry, looked up): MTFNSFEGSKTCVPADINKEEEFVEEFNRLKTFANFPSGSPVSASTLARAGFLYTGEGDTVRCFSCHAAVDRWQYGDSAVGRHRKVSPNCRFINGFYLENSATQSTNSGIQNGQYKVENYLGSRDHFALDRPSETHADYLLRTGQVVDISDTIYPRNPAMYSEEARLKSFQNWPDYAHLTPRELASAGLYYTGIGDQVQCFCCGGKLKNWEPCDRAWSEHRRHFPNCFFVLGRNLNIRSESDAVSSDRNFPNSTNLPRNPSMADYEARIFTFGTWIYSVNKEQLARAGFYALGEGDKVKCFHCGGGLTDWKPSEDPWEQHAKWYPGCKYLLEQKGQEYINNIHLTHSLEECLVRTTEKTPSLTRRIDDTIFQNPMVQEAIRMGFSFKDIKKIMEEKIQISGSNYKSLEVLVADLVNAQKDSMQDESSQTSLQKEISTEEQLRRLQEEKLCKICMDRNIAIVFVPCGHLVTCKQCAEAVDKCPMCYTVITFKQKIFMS

As for `CCCCC=C[C@@H](NC(=O)c1ccc(-c2ccccc2)cc1)c1ccccc1`, the z-score in assay [1] is -1.58; in [2], -0.768; in [3] it was -1.47; in assay [4], -0.795; in [5] it was -2.1; in [6] it was -4.15. In addition, the z-score was 0.045 (inactive) in [7]; -0.741 in [8]; -0.819 in [9]; -0.305 (inactive) in [10]; 0.272 in assay [11]; -0.447 (inactive) in assay [12]. The z-score in [13] is -0.821 (inactive); in assay [15], 0.191 (inactive); in assay [16] it was 0.491 (inactive); in [17] it was -0.335 (inactive); in [18], -0.0289 (inactive); in assay [19], -1.75. The composite z-score in assay [14] is 0.34 (inactive); in assay [20] it was -0.0272.

Take `CC(=O)c1ccc(C(O)C2C=CC3C(=O)N(c4ccccc4)C(=O)C3N2Nc2ccc(C#N)cc2)cc1` (stereo not given): the z-score was -0.53 in [1]; -0.292 in [2]; -0.477 in [3]; -0.262 in assay [4]; -0.821 in assay [5]; -1.19 in assay [6]. For the same molecule, the z-score in assay [7] is -1.06 (inactive); in assay [8], -0.257; in assay [9], -0.0349; in assay [10], -0.178 (inactive); in assay [11], -1.04; in assay [12], -2.04 (inactive). Further, the z-score was -0.848 (inactive) in [13]; 0.695 (inactive) in assay [15]; -0.826 (inactive) in [16]; -0.821 (inactive) in assay [17]; -0.433 (inactive) in [18]; -1.84 in assay [19]. Also, the composite z-score is -0.946 (inactive) in assay [14] and -0.396 in assay [20].

As for `COc1cc(OC)c(C(O)C2C=CC3C(=O)N(C)C(=O)C3N2NC(=O)OC(C)(C)C)cc1Br` (stereo not given), the z-score was 0.521 in [1]; -0.23 in assay [2]; 0.25 in assay [3]; -0.591 in [4]; 0.442 in assay [5]; -1.05 in assay [6]. The z-score in assay [7] is -0.0401 (inactive); in [8], 0.0442; in assay [9], 1.18; in assay [10] it was -0.503 (inactive); in assay [11] it was -1.88; in assay [12], -5.3 (inactive). Moreover, the z-score in assay [13] was -0.652 (inactive); in assay [15], 0.683 (inactive); in [16], 1.18 (inactive); in assay [17], -0.143 (inactive); in assay [18], -0.376 (inactive); in [19], -0.34. The values for the composite z-score in assay [14] and in assay [20] were 0.985 (inactive) and 0.677, respectively.

Take `O=C1OCCC=C[C@H]2OC34C=CCN(Cn5nnc6ccccc65)C(=O)[C@H]3N(CCCCCCO)C(=O)[C@@H]4C12` (stereo not given in full): the z-score in [1] was 0.16; in [2], -0.808; in [3], -0.381; in [4], 1.78; in assay [5], -0.264; in assay [6], 0.515. The z-score in [7] was 0.256 (inactive); in assay [8] it was -0.137; in assay [9], -0.5; in assay [10], -0.356 (inactive); in [11], -0.677; in assay [12], 0.506 (inactive). For the same molecule, the z-score was -2.51 (inactive) in assay [13]; 0.205 (inactive) in assay [15]; 0.587 (inactive) in [16]; 0.603 (inactive) in [17]; 0.703 (inactive) in assay [18]; -0.288 in [19]. Moreover, the composite z-score in [14] is -0.272 (inactive); in assay [20] it was -0.302.

For the molecule `Cc1ccc(S[C@]2(C(=O)NCC(F)(F)F)CC(=O)N(Cc3ccccc3)[C@@H]2c2ccc(CO)cc2I)cc1`, the z-score in [1] is 0.208; in assay [2], -0.649; in assay [3], -0.425; in assay [4] it was -1.84; in [5], -2.08; in [6], -1.75. Besides, the z-score in assay [7] was -0.68 (inactive); in [8], -0.797; in assay [9], -1.59; in assay [10] it was 0.589 (inactive); in [11], 0.448; in [12] it was -3.93 (inactive). For the same molecule, the z-score was -3.15 (inactive) in assay [13]; 0.848 (inactive) in assay [15]; -1.55 (inactive) in [16]; 0.531 (inactive) in assay [17]; 0.562 (inactive) in assay [18]; -2.27 in assay [19]. For the same molecule, the composite z-score was 0.343 (inactive) in assay [14] and 0.0338 in assay [20].

Consider `CCOC(=O)C1=CC[C@@H](c2ccccc2C(F)(F)F)N(S(=O)(=O)c2ccc(C)cc2)[C@H]1c1ccc(C#N)cc1`, for which the z-score is -0.711 in assay [1]; -0.842 in assay [2]; -0.326 in assay [3]; -0.509 in assay [4]; -0.214 in assay [5]; -1.02 in [6]. The z-score in assay [7] is -0.544 (inactive); in assay [8], 0.801; in assay [9], -0.81; in assay [10], -0.035 (inactive); in [11], -0.0666; in assay [12] it was 1.02 (inactive). Besides, the z-score in [13] is -1.39 (inactive); in assay [15] it was 1.01 (inactive); in assay [16], -0.171 (inactive); in [17], -0.534 (inactive); in assay [18], 0.312 (inactive); in [19], -0.823. In addition, the composite z-score in assay [14] is -0.0408 (inactive); in assay [20] it was -0.0172.

For `C#CCN([C@@H](Cc1ccc(O)cc1)C(=O)OC)[C@@H](/C=C/C1CC1)[C@H](O)Cc1ccccc1`, the z-score is -3.21 in assay [1]; -0.0073 in [2]; -3.12 in assay [3]; -3.28 in [4]; -4.06 in assay [5]; -3.58 in assay [6]. Further, the z-score was -0.0474 (inactive) in assay [7]; -1.2 in assay [8]; -1.58 in [9]; -0.2 (inactive) in assay [10]; -1.12 in [11]; -2.71 (inactive) in assay [12]. Also, the z-score in [13] is -0.758 (inactive); in assay [15] it was -0.672 (inactive); in assay [16], -0.136 (inactive); in assay [17], -0.933 (inactive); in [18] it was -0.737 (inactive); in assay [19], -0.61. The composite z-score in [14] was -0.228 (inactive); in assay [20], 0.798.

In the case of `C=CCC(OC(C)=O)[C@@H]1[C@@H](N(Cc2ccc(-c3cccc(C(F)(F)F)c3)o2)C(=O)c2ccc(C)cc2)c2cc(OCCCO)ccc2N1C(=O)c1ccc2ccccc2c1` (stereo not given in full), the z-score in assay [1] was -0.403; in assay [2], 0.821; in [3], 0.236; in [4], 0.47; in assay [5], 0.966; in [6], 3.41. In addition, the z-score is 0.586 (inactive) in [7]; 0.102 in assay [8]; -0.555 in assay [9]; 0.462 (inactive) in assay [10]; 0.472 in [11]; 0.656 (inactive) in [12]. Besides, the z-score in assay [13] is 0.845 (inactive); in [15] it was -0.124 (inactive); in [16], 0.544 (inactive); in [17] it was -0.0973 (inactive); in assay [18], 0.759 (inactive); in [19], 1.37. In addition, the composite z-score was -0.689 (inactive) in assay [14] and -0.0878 in assay [20].

As to `CCOC(=O)C[C@H]1[C@H](OC(=O)c2ccccc2-c2ccccc2)[C@@H](NC(=O)c2ccc(-c3ccccc3)cc2)c2cc(OCCCO)ccc2N1C(=O)c1ccc2ccccc2n1`, the z-score in assay [1] is -0.137; in assay [2] it was -0.163; in [3], 0.336; in assay [4], 0.402; in assay [5] it was -0.485; in [6], -0.149. Also, the z-score was 1.18 (inactive) in [7]; 0.0491 in assay [8]; -0.63 in assay [9]; 0.524 (inactive) in assay [10]; -0.0523 in assay [11]; 0.662 (inactive) in assay [12]. The z-score in assay [13] was 0.128 (inactive); in [15] it was 0.318 (inactive); in [16] it was 0.752 (inactive); in [17], -0.447 (inactive); in assay [18], -0.0565 (inactive); in [19], 0.636. Further, the composite z-score is -0.0558 (inactive) in assay [14] and 0.0891 in assay [20].

Values taken from PubChem BioAssay.
